Results as given in PubChem BioAssay (NCATS).
Records with an inconclusive call do not appear. Values without a mark were called inactive. Active and inactive are the calls of the source. Calls follow the shape of the dose curve; as a rule, active = well fitted inhibition curve with a large enough effect; inconclusive = small, poorly fitted or top-dose-only effect; inactive = no such curve, though single readings can be large or run the other way.

test system: not listed separately; assay: Primary qHTS for small molecule stabilizers of the endoplasmic reticulum resident proteome: Secreted ER Calcium Modulated Protein (SERCaMP) assay (AID 1508630); details: SH-SY5Y GLuc-SERCaMP (Gaussia luciferase released on ER calcium loss) secretion, thapsigargin, luminescence; series mostly up to 38.4 µM; activity change, negative = inhibition: at the top concentration
Procedure, shortened: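 GLuc-SERCaMP-expressing SH-SY5Y cells, pretreated 16 h with compound, are challenged with thapsigargin to empty ER calcium stores; after 4 h, coelenterazine is added directly to the medium and luminescence is imaged.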
% is scaled to controls: 0 for no effect and ±100 for the full control effect; potency is read from the fitted curve at half-maximal effect.

Structure (SMILES) | Potency | activity change, negative = inhibition [%]
Cn1c(=O)c2[nH]c(C3CCCC3)nc2n(C)c1=O | inactive | –
COc1cc(/C=C(\C#N)C(=O)c2ccc(O)c(O)c2)cc(I)c1O | 11.2 µM (active) | –
NC(N)=NC(N)=Nc1ccccc1 | – | -1.11
O=c1[nH]c(=S)[nH]c(-c2ccccc2)c1Cc1c(O)ccc2ccccc12 | – | 5.35
CCCCCCN(CCCCCC)C(=O)Cc1c(-c2ccc(F)cc2)[nH]c2ccccc12 | inactive | –
COc1ccc(-c2ccc(N)[n+](CCCC(=O)O)n2)cc1 | – | -18.5
COc1ccc2c(c1)c(CC(=O)O)c(C)n2C(=O)c1ccccc1 | – | 14.4
CC(C)NC[C@H](O)COc1cccc2ccccc12 | – | -5.15
N#CC(C#N)=C(N)/C(C#N)=C/c1ccc(O)cc1 | – | -26.9
COc1cccc(OC)c1OCCNCC1CSc2ccccc2O1 (configuration not stated) | – | -27.3
C=CC1(C)CC(=O)C2(O)C(C)(O1)C(OC(C)=O)C(O)C1C(C)(C)CCC(O)C12C (configuration not stated) | – | 80.5
[N-]=[N+]=Nc1ccc(C(=O)CSC[C@H](NC(=O)CC[C@H](N)C(=O)O)C(=O)NCC(=O)O)cc1 | – | 28.4
CNCCNS(=O)(=O)c1cccc2cnccc12 | – | -25.9
CC(C)NCC(O)COc1ccc(CC(N)=O)cc1 (configuration not stated) | inactive | –

target: Papain (Carica papaya) (UniProt P00784); assay: Primary qHTS assay for inhibitors of the protease papain (AID 1645873); details: papain Z-FR-AMC cleavage, AMC fluorescence; series mostly up to 49.8 µM; activity change, negative = inhibition: at the top concentration;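 also: papain turnover of Z-FR-AMC read as the AMC fluorescence gain over 10 min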
Sequence (P00784 whole entry, looked up): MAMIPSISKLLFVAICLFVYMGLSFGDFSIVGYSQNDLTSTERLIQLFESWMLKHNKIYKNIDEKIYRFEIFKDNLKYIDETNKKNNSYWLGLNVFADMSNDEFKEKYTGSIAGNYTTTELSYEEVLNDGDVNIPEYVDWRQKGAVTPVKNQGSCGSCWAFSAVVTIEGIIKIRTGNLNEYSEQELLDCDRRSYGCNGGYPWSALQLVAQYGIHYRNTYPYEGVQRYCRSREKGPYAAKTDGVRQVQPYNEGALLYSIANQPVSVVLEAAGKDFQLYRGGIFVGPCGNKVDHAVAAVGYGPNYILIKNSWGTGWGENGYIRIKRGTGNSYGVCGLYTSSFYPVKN

Structure (SMILES) | activity change, negative = inhibition [%] | Potency
CN1CCCC1CCOC(C)(c1ccccc1)c1ccc(Cl)cc1 (configuration not stated) | 9.99 | –
O=C(O)CCC(=O)N1CCCC1C(=O)O (configuration not stated) | 24.2 | –
Nc1ncnc2c1c(-c1ccc(Oc3ccccc3)cc1)cn2C1CCCC1 | -13.1 | –
Cc1nc(N=Nc2ccc(S(=O)(=O)O)cc2S(=O)(=O)O)c(COP(=O)(O)O)c(C=O)c1O | -8.37 | –
N#Cc1cc([N+](=O)[O-])c2sc(C(N)=O)[n+]([O-])c2c1 | 1.35 | –
CCCCCCCCCCC(C)(C)C(=O)Nc1c(OC)cc(OC)cc1OC | -18.8 | –
NC(=Nc1ccccc1)NC(=O)c1nc(Cl)c(N)nc1N | – | 25.1 µM (active)
NC(N)=NC(N)=Nc1ccccc1 | -12 | –
Cc1ccccc1/C=C/C1=NCCN1 | 17 | –
CCCCOC(=O)NS(=O)(=O)c1sc(CC(C)C)cc1-c1ccc(Cn2c(CC)nc3c(C)cc(C)nc32)cc1 | -15.2 | –
O=S(=O)(c1cccc2c(Cl)cccc12)N1CCCNCC1 | 8.19 | –
CCCCCCCCCCCCCCC[C@H](O)[C@H](N)CO | 39.1 | –
CN1C2CCC1CC(OC(c1ccccc1)c1ccccc1)C2 (configuration not stated) | 1.53 | –
COc1ccc(-c2ccc(N)[n+](CCCC(=O)O)n2)cc1 | 40.6 | –
COc1ccc2c(c1)c(CC(=O)O)c(C)n2C(=O)c1ccccc1 | -0.45 | –
CC(C)NC[C@H](O)COc1cccc2ccccc12 | 12 | –
CNCCNS(=O)(=O)c1cccc2cnccc12 | -2.25 | –
CC(C)NCC(O)COc1ccc(CC(N)=O)cc1 (configuration not stated) | 9.09 | –
